This is a sample that favours compounds with a hit; in the whole collection about 1.2% have one here.
Avidin fluor: compound fluoresces at 488/530 nm on avidin beads; compound fluorescence 488/530 nm, flow cytometry; stronger effect = higher value; fluorescence (KMESF) at 10 µM; hit rate 0.38% among 220,000; in the data active = fluorescence above about 47
RGS16-Gao HTS: RGS16-Galphao interaction regulator (human); hit rate 0.38% among 220,000; binding response (% of control), % at 10 µM; O15492+P09471; bead-based flow cytometry RGS16-Galphao binding, fluorescence; actives lie on both sides;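 also: Galphao activated by GDP with aluminum fluoride before binding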
Target sequence (O15492 whole entry, looked up): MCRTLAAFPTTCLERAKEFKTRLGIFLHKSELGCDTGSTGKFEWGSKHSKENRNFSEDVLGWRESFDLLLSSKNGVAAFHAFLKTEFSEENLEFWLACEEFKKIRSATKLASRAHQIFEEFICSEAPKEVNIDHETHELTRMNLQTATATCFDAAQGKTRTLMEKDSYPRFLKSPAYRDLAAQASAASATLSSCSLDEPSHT
Target sequence (P09471 whole entry, looked up): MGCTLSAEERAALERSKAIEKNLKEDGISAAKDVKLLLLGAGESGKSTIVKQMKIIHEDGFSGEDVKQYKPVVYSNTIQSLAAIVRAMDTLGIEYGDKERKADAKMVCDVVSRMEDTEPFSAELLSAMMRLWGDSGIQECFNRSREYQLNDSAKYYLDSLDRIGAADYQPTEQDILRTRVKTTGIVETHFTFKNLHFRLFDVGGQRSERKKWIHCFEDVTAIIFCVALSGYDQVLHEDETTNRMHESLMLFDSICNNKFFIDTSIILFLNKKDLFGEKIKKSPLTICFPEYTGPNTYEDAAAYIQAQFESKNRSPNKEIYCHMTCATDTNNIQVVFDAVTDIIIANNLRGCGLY
RGS8-Gao reg: human RGS8-Galphao interaction regulation; AID 1423; response (percent of control binding), % at 10 µM; multiplexed bead flow cytometry, RGS8-Galphao binding; actives lie on both sides; hit rate 0.34% among 220,000; in the data active = response below about 60% or above about 140%; inactive = in between;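 also: Galphao activated as the GDP aluminium fluoride complex binding bead-coupled RGS8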
Target sequence (P09471 whole entry, looked up): as above
RGS4-Gao reg: modulates binding of RGS4 to human Galphao | P09471 | Multiplexed bead flow cytometry; actives lie on both sides | hit rate 0.33% among 220,000 | binding response (% of control), % at 10 µM; in the data active = binding response below about 49% or above about 150%; inactive = in between;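 also: fluorescent Galphao activated with aluminum fluoride binding bead-coupled RGS4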
RGS7-Gao reg: human RGS7-Galphao interaction regulation | Multiplexed bead flow cytometry, RGS7-Galphao binding; actives lie on both sides | binding response (% of control), % at 10 µM | hit rate 0.35% among 220,000; in the data active = binding response below about 49% or above about 150%; inconclusive = no clear call, values can overlap the other calls; inactive = in between;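 also: fluorescent Galphao held in activated GDP-AlF4 state binding bead-coupled RGS7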
GSH fluor: GSH bead compound fluorescence profile. hit rate 0.25% among 190,000. AID 1776. fluorescence (KMESF) at 10 µM. GSH beads flow cytometry, compound fluorescence 488/530 nm; stronger effect = higher value; in the data active = fluorescence above about 89;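 also: glutathione beads carrying GST-tagged Bcl family fusion proteins plus one bare bead set; values are compound well signal with DMSO vehicle wells as background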
RGS-Gao: modulates binding between human RGS4 and Galphao; multiplexed bead flow cytometry, RGS–Galpha-o binding; shares compounds with RGS16-Gao HTS; hit rate 99% among 1,600; AID 1504; RGS4–Galpha-o binding response, % at 10 µM;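 also: fluorescently labeled Galpha-o bound to GDP with aluminium fluoride binding biotinylated RGS beads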
Avidin counter: biotin-avidin bead binding disruption counter-screen; shares compounds with RGS16-Gao HTS; streptavidin beads, fluorescein-biotin binding, flow cytometry; inhibition, % at 10 µM; 1,700 tested, under 10 active; AID 1783;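 active = inhibition above 50%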;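 also: median green fluorescence of gated singlet beads compared with DMSO control wells; 0% = DMSO wells and 100% = complete loss of bead fluorescence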
RGS8-Gao single: RGS8-Galphao interaction regulation, single point confirmation | hit rate 3% among 1,700 | shares compounds with RGS16-Gao HTS | bead-based flow cytometry RGS8-Galphao binding, fluorescence; actives lie on both sides | binding response (% of control), % at 10 µM | AID 1836; in the data active = binding response below about 72% or above about 130%; inactive = in between;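 also: Galphao activated as GDP AlF4 complex before binding bead RGS8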
RGS7-Gao single: confirmation of regulators of human RGS7-Galphao interaction. shares compounds with RGS16-Gao HTS. bead-based flow cytometry RGS7-Galphao binding; actives lie on both sides. response (percent of control binding), % at 10 µM. hit rate 7.8% among 1,700; in the data active = response below about 75% or above about 130%; inactive = in between;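 also: fluorescent Galphao activated with GDP and aluminum fluoride binding bead-coupled RGS7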
RGS16-Gao conf: confirmation of regulators of human RGS16-Galphao interaction; shares compounds with RGS16-Gao HTS; response (% of control binding), % at 10 µM; hit rate 4% among 1,700; bead-based flow cytometry, RGS16-Galphao binding; actives lie on both sides; in the data active = response below about 74% or above about 130%; inactive = in between;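 also: Galphao activated as the GDP aluminium fluoride complex binding bead-coupled RGS16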
RGS4-Gao single: confirmation of regulators of human RGS4-Galphao interaction; shares compounds with RGS16-Gao HTS; AID 1840; hit rate 4% among 1,700; binding response (% of control), % at 10 µM; RGS4-Galphao binding, multiplexed bead flow cytometry; actives lie on both sides; in the data active = binding response below about 74% or above about 130%; inactive = in between
RGS19-Gao single: RGS19-Galphao interaction regulation, single point confirmation; shares compounds with RGS16-Gao HTS; bead-based flow cytometry RGS19-Galphao binding; actives lie on both sides; response (percent of control binding), % at 10 µM; hit rate 5% among 1,700; AID 1841; in the data active = response below about 50% or above about 160%; inactive = in between;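 also: 100% = no compound control and 0% = blank background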
Active calls of the source: *; ? = inconclusive; nt = no result shown; + = active, no number; [ ] = another dose, or the depositor's remark. Unless noted, no rule for the calls is given here.

SMILES	Avidin fluor	RGS16-Gao HTS	RGS8-Gao reg	RGS4-Gao reg	RGS7-Gao reg	GSH fluor	RGS-Gao	Avidin counter	RGS8-Gao single	RGS7-Gao single	RGS16-Gao conf	RGS4-Gao single	RGS19-Gao single
NC(=O)CSc1nnc(SCc2ccc(F)cc2)s1	9	99.2	100.5	100.2	100.8	15	nt	nt	nt	nt	nt	nt	nt
CCCCc1c(C)nc2ccc(C(=O)OCC)cc2c1Cl	10	100.5	99.5	100.9	97.5	12	nt	nt	nt	nt	nt	nt	nt
CCOc1ccc(NS(=O)(=O)c2ccc3ncsc3c2)cc1	8	142.8	133.5	145.7	151.8*[activator]	15	145.7*	1.1	99.8	96.8	98.0	99.8	110.7
CCOc1ccc(N2CC(O)=C(c3ccccc3)C2=N)cc1	6	106.1	108.3	97.8	117.5	21	nt	nt	nt	nt	nt	nt	nt
O=C(NCc1ccccn1)NC1CCCCC1	3	94.5	100.6	101.5	99.0	8	nt	nt	nt	nt	nt	nt	nt
CCCCC(CCC(=O)O)(C(=O)OCC)c1csc(Nc2ccc(C)cc2)n1 (centres undefined)	0	10.0*	11.8*	1.7*	-15.9*	13	nt	3.0	94.3	91.7	91.6	90.6	74.9
O=C(NCc1ccco1)c1ccc(CNc2c(N3CCCCC3)c(=O)c2=O)cc1	6	106.5	100.4	101.4	100.3	16	nt	nt	nt	nt	nt	nt	nt
CC(C)OCC(O)CS(=O)(=O)Cc1ccccc1 (centres undefined)	8	-90.2*	73.3	68.5	79.4	9	68.5*	0.8	99.5	103.0	102.4	102.4	90.0
CN(C)/C=C/C(=O)c1cnc(-c2ccc(Cl)cc2)s1	0	-6.2*	7.8*	3.1*	2.5*	10	nt	0.2	98.9	91.3	98.6	96.5	95.8
Cc1cccc(-n2c(SCC(=O)NCc3ccc4c(c3)OCO4)nc3ccccc3c2=O)c1	14	554.6	147.9*[activator]	135.0	131.1	12	135.0*	-2.2	100.5	97.3	100.3	97.9	92.2
O=C(CCCOc1ccc(Cl)cc1Cl)Nc1ccncc1	nt	nt	nt	nt	nt	40	nt	0.1	104.3	95.7	106.1	100.9	99.1
CCCCNC(=O)c1ccc(N2CCC3(CC2)OCCO3)c([N+](=O)[O-])c1	9	21.1*	77.8	94.2	93.4	9	94.2*	-1.5	92.6	90.9	93.1	91.9	90.7
CC(C)(C)C(=O)Nc1nc2ccc(S(C)(=O)=O)cc2s1	25	101.2	99.4	100.8	100.1	8	nt	nt	nt	nt	nt	nt	nt
O=C(Nc1ccccn1)NC1CCS(=O)(=O)C1 (centres undefined)	9	-92.4*	79.5	75.9	81.9	16	75.9*	-0.7	101.5	98.4	101.5	100.6	103.2
CN(C)S(=O)(=O)Nc1ccccc1F	9	104.7	104.0	103.7	109.0	23	nt	nt	nt	nt	nt	nt	nt
CCOC(=O)N1CCC(NC(=O)c2ccc(N3CCC4(CC3)OCCO4)c([N+](=O)[O-])c2)CC1	14	99.2	99.2	99.9	100.8	16	nt	nt	nt	nt	nt	nt	nt
Cc1n[nH]c(=S)n1/N=C/c1ccccc1OCc1ccc(Cl)cc1Cl	5	15.3*	68.7	92.0	87.9	5	92.0*	2.0	96.2	104.5	97.5	98.3	97.7
O/N=C/c1ccc(OCc2ccccc2)c(Br)c1	7	3.0*	74.1	84.4	82.1	9	84.4*	-1.8	101.1	103.8	100.1	102.7	106.1
Cc1ccc2nc(N(CCCN(C)C)C(=O)c3ccco3)sc2c1	252*	+[activator]	237.2*[activator]	+[activator]	+[activator]	232*	nt	0.2	100.9	93.1	99.7	97.9	101.1
CCCCN(C(=S)Nc1cccc(C)c1C)c1c(N)n(CCC)c(=O)[nH]c1=O	10	99.7	100.3	101.1	?	15	nt	nt	nt	nt	nt	nt	nt
Fc1ccc(Cn2nnnc2C(c2ccc(Cl)cc2)N2CCSCC2)cc1 (centres undefined)	6	84.8	95.6	88.5	100.2	39	nt	nt	nt	nt	nt	nt	nt
O=C(Cc1ccc(Br)cc1)OCC(=O)c1ccc2c(c1)OCCO2	2	38.9	53.5*	47.1*	41.6*	23	nt	-0.1	100.7	93.5	97.0	98.0	91.7
CN(Cc1cn(C)nc1-c1ccccc1F)CC1CCCCO1 (centres undefined)	0	78.0	66.7	73.7	46.1*	14	73.7*	0.1	101.4	100.0	101.9	102.5	96.6
CC(C(=O)Nc1ccc([N+](=O)[O-])cc1)N1CCN(C/C=C/c2ccccc2)CC1 (centres undefined)	7	97.5	100.3	101.1	98.9	15	nt	nt	nt	nt	nt	nt	nt
COc1ccc(N2CCN(C(CNC(C)=O)c3ccco3)CC2)cc1 (centres undefined)	10	108.2	102.8	107.2	106.5	14	nt	nt	nt	nt	nt	nt	nt
SMILES	Avidin fluor	RGS16-Gao HTS	RGS8-Gao reg	RGS4-Gao reg	RGS7-Gao reg	GSH fluor	RGS-Gao	Avidin counter	RGS8-Gao single	RGS7-Gao single	RGS16-Gao conf	RGS4-Gao single	RGS19-Gao single
O=Cc1cccn1-c1ccc(O)cc1	13	98.7	102.9	98.6	101.2	11	nt	nt	nt	nt	nt	nt	nt
Cc1cc(C)c2c(=O)n(CC(=O)NC3CCCC3)sc2n1	3	41.3	81.0	93.1	?	nt	nt	nt	nt	nt	nt	nt	nt
O=C(Nc1ccccc1)N1CCCC1	nt	nt	nt	nt	nt	41	nt	1.6	96.8	96.8	98.2	96.4	87.9
COc1ccc(-c2nnc(SCC(=O)c3[nH]c(C)c(C(C)=O)c3C)o2)cc1	17	179.5*[activator]	112.3	175.1*[activator]	125.6	9	nt	-0.5	98.2	96.1	93.8	90.4	102.6
CNc1nc(-c2ccc3c(c2)CCN3C(=O)c2ccc(F)cc2)cs1	12	109.1	102.3	103.1	100.2	13	nt	nt	nt	nt	nt	nt	nt
CC12CCC(c3n[nH]c(=S)nc31)C2(C)C (centres undefined)	6	55.0	80.8	95.1	99.1	24	nt	nt	nt	nt	nt	nt	nt
O=C(CSc1nncn1-c1ccccc1)NC1CCCc2ccccc21 (centres undefined)	0	23.3*	69.2	92.5	93.5	11	92.5*	-2.3	100.9	95.1	100.3	98.5	78.5
N#Cc1c(-c2ccccc2)nc(N2CCCCCC2)[nH]c1=O	3	14.7*	82.2	86.0	88.5	52	86.0*	-0.4	101.2	103.7	103.8	103.1	94.9

Screens deposited in PubChem BioAssay by NMMLSC.
